# Experimental data published in PubChem BioAssay (NCATS).
# Records with an inconclusive call do not appear. Active and inactive are the calls of the source. Unless noted, calls follow the shape of the dose curve; as a rule, active = well fitted curve in the direction sought with a large enough effect; inconclusive = small, poorly fitted or top-dose-only effect, or another doubt; inactive = no such curve, though single readings can be large; an effect the other way counts as inactive or inconclusive.
# What was measured:
# [1] = qHTS assay for measurement of the activity of small molecule inhibitors on Zika virus induced Caspase-3 activity in human iPSC derived neural progenitor cells (hNPCs) (AID 1224857); also: nearly all actives have a fitted effect of over 65% in size; also: potency is read from the fitted curve at half-maximal effect
# How it was run: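 Caspase-3/7 induction by a 6-hour ZIKV infection was quantified with a luminescent Caspase-Glo 3/7 reagent incubated 30 minutes at room temperature. Compounds were preincubated with hNPCs for 1 hour; inhibition was calculated against uninfected and infected control wells.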
# [2] = High-throughput drug toxicity screening in the BPDCN cell line Gen2.2 (AID 1224824; call rule not given here;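 also: cells exposed to compounds for 48 h before reading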); conditions: Gen2.2 BPDCN cells; at 45.8 µM (top of the series)
# How it was run: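 CellTiter-Glo luminescence after 48 h compound exposure of Gen2.2 cells; percent activity set with DMSO as 100% and bortezomib (9.2 uM final) as 0%. Cells seeded at 500 per well, RPMI + 10% FBS, 37 °C.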
# [3] = High-throughput drug toxicity screening in the BPDCN cell line Cal-1 (AID 1224825; call rule not given here); conditions: Cal-1 BPDCN cell viability, qHTS; at 45.8 µM (top of the series)
# How it was run: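 Cal-1 cells, 500 per well in phenol-red-free RPMI with 10% FBS, exposed to compounds for 48 hours at 37C, 5% CO2. Viability read by CellTiter-Glo luminescence; percent activity normalized to DMSO (100%) and 9.2 uM bortezomib final (0%).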
# [4] = qHTS assay for measurement of the activity of small molecule inhibitors on Zika virus induced Caspase-3 activity in human astrocytoma cells (AID 1224859);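 also: plate controls were ZIKV-infected untreated cells for no effect and uninfected cells for full effect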
# How it was run: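 In SNB-19 cells plated at 250 cells/well and grown 16-20 h, compounds were applied 1 h before ZIKV (2 FFU/cell). Six hours later caspase-3/7 luminescence was recorded.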
# [5] = qHTS Screen of the MIPE 4.0 Collection Against Ewings Sarcoma (TC71) (AID 1259253); also: nearly all actives have a fitted effect of over 40% in size; also: potency is read from the fitted curve at half-maximal effect
# How it was run: (§1)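 Viability screen: 48 h incubation at 37C, 95% humidity, 5% CO2 with serially titrated compound, followed by CellTiter-Glo readout.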
# [6] = qHTS Screen of the MIPE 4.0 Collection Against Ewings Sarcoma (EW8) (AID 1259255); also: nearly all actives have a fitted effect of over 35% in size; also: potency is read from the fitted curve at half-maximal effect;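 as to viability: 100% = DMSO-treated cells and 0% = medium-only wells without cells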
# How it was run: as §1
# [7] = qHTS Screen of the MIPE 4.0 Collection Against Ewings Sarcoma (TC32) (AID 1259256); also: nearly all actives have a fitted effect of over 45% in size; also: potency is read from the fitted curve at half-maximal effect
# How it was run: as §1
# [8] = qHTS Screen of the MIPE 4.0 Collection Against Ewings Sarcoma (RDES) (AID 1259252); also: potency is read from the fitted curve at half-maximal effect; nearly all actives have a fitted effect of over 35% in size
# How it was run: as §1
# [9] = qHTS assay to identify small molecule inhibitors of chordoma cells - UCH-2 (AID 1259356); also: % is scaled to controls: 0 for no effect and ±100 for the full control effect
SMILES,Potency [1],"cell viability, % of control (lower = more cytotoxic) [2] [%]",viability (% of control) [3] [%],Potency [4],Potency [5],Potency [6],Potency [7],Potency [8],Potency [9]
C[C@@H]1O[C@H](C[N+](C)(C)C)C[C@H]1O,inactive,,,,,,,,
Clc1ccccc1C(c1ccccc1)(c1ccccc1)n1cccn1,,108,108,inactive,1050 nM (active),1050 nM (active),935 nM (active),,
COC1=CC(C)=C[C@@H](C)[C@@H](O)[C@@H](C)CC(C)=CC=C[C@H](OC)[C@H]([C@@H](C)[C@@H](O)[C@H](C)[C@@]2(O)C[C@@H](O)[C@H](C)[C@@H](C(C)C)O2)OC1=O,,67.2,18.4,inactive,,5.3 nM (active),3.3 nM (active),,
CC[C@H]1C=CC=CC[C@@H](C)[C@H](O)[C@@](C)(O)C(=O)[C@@H](C)[C@H](O)[C@@H](C)C(=O)[C@@H](C)[C@H](O)[C@@H](C)C=CC(=O)O[C@@H]2[C@@H](C)[C@H](CC1)O[C@]1(CC[C@H](C)[C@H](C[C@@H](C)O)O1)[C@H]2C,inactive,8.73,6.39,,11.8 nM (active),4690 nM (active),,,
N=c1c2c(-c3ccccc3)c(-c3ccccc3)n(Cc3ccccc3)c2ncn1C1CCC(O)CC1 (stereo not drawn),inactive,130,11.7,,,,662 nM (active),1180 nM (active),
CC(=Cc1csc(C)n1)[C@@H]1C[C@H]2O[C@@H]2CCC[C@H](C)[C@@H](O)[C@@H](C)C(=O)C(C)(C)[C@@H](O)CC(=O)O1,,50.1,26.8,inactive,inactive,inactive,inactive,,
CC(=O)N(C)c1cccc(-c2ccnc3c(C(=O)c4cccs4)cnn23)c1,,111,72.5,inactive,,,,,
CC1(N2CCC(n3c([C@@H]4CCCNC4)nc4ccccc43)CC2)CCCCCCC1,,17.2,5.69,inactive,,10500 nM (active),9350 nM (active),,
NC1CC1c1ccccc1 (stereo not drawn),inactive,70.9,95.2,,inactive,inactive,inactive,,
O=S(=O)(F)Cc1ccccc1,,76.9,97.3,,inactive,,,41.8 nM (active),
O=S(=O)(CC1CS1)c1ccc(Oc2ccccc2)cc1 (stereo not drawn),,3.87,3.02,,,20900 nM (active),16600 nM (active),,
C[C@@H]1CC[C@H]2[C@@H](C)C(=O)O[C@@H]3O[C@@]4(C)CC[C@H]1[C@]32OO4,,95.1,98.1,,3720 nM (active),,,18700 nM (active),
CC1=C(O)C(=O)C=C2C1=CC=C1[C@@]2(C)CC[C@@]2(C)[C@@H]3C[C@](C)(C(=O)O)CC[C@]3(C)CC[C@]12C,inactive,12.3,7.21,,1180 nM (active),935 nM (active),833 nM (active),1320 nM (active),
CC(C)[C@]12O[C@@H]1[C@@H]1O[C@]13[C@]1(O[C@H]1C[C@@H]1C4=C(CC[C@@]13C)C(=O)OC4)[C@H]2O,inactive,4.5,2.1,,inactive,inactive,inactive,,
CC(C)[C@H]1CN[C@H](C(=O)O)[C@H]1CC(=O)O,inactive,,,,,,,,
O=C1C=CC[C@@H]2[C@H]3CCCN4CCC[C@@H](CN12)[C@@H]34,4690 nM (active),126,120,,,,16600 nM (active),,
CCOC(=O)c1cncn1[C@H](C)c1ccccc1,,124,105,inactive,inactive,inactive,inactive,,
CC(C)(O)C(=O)Nc1ccc([N+](=O)[O-])c(C(F)(F)F)c1,,21,14.7,inactive,23500 nM (active),,23500 nM (active),,
COc1cc2cc(c1Cl)N(C)C(=O)C[C@H](OC(=O)C(C)C)[C@]1(C)O[C@H]1[C@H](C)[C@@H]1C[C@@](O)(NC(=O)O1)[C@H](OC)C=CC=C(C)C2,,10.1,4.31,inactive,inactive,inactive,inactive,,
COCC1(CO)C(=O)C2CCN1CC2 (stereo not drawn),inactive,4.6,2.52,,2350 nM (active),2640 nM (active),2350 nM (active),,
CNCCc1ccc(O)c(O)c1,inactive,,,,,,,,
NC1=NC(=O)N2CC12 (stereo not drawn),inactive,8.27,7.57,,,inactive,inactive,,inactive
CN1[C@H]2CC(O)C[C@H]1[C@H]1O[C@H]12 (stereo partly drawn),inactive,21.9,52.9,,26400 nM (active),23500 nM (active),23500 nM (active),,
